# ± gives the standard deviation of the averaged measurements. In all, about 33,000 sequences were measured (“E-score (rank enrichment, -0.5 to 0.5)”: median about -0.0075, highest 2% from about 0.23 on). What follows is part of a selection rich in the highest values, with near analogues and random picks from the rest.
# Test system: WT Max(13-93) synthetic (M65Nle)
# Assay: PBM 8-mer E-score (E-score (rank enrichment, -0.5 to 0.5)); higher = stronger preferential binding
# Protocol: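 Protein binding microarray (universal PBM chip covering all 10-mers in fixed probe flanks) with chemically synthesized human Max(13-93) bHLH-LZ analogs (not full-length Max) bearing noncanonical residues (hArg, Tha, Aib, Nle at 65) and aromatic Cys staples. Read-out per 8-mer (and its reverse complement): E-score (rank-based enrichment, -0.5 to 0.5) and Z-score of median probe intensity.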
row,Sequence,PBM 8-mer E-score
1,GACAACAC,0.025 ± 0.0086
2,TAAGAACA,0.243 ± 0.099
3,AATACCAG,-0.0097 ± 0.088
4,ACTGTGTC,-0.00876 ± 0.03
5,ATTCAACA,0.131 ± 0.1
6,ACTCTGAA,-0.0606 ± 0.013
7,AAGTGGGA,0.212 ± 0.0035
8,CGTGTATA,0.266 ± 0.0089
9,CAAGATAC,0.146 ± 0.047
10,CCCGGGCA,-0.273 ± 0.045
11,ATGTCCAC,0.113 ± 0.011
12,GCAAACAC,0.156 ± 0.07
13,CAATGTGG,0.133 ± 0.072
14,CCTCCCAA,0.0602 ± 0.2
15,CCATGTGA,0.308 ± 0.0086
16,AACCCGCT,0.00053 ± 0.075
17,CCGTGGAC,-0.137 ± 0.023
18,GTACACGA,0.246 ± 0.037
19,GCCCCGAC,-0.0997 ± 0.092
20,CTATAACC,0.0479 ± 0.05
21,CCACGCGA,0.0546 ± 0.083
22,GCGGGCCA,-0.176 ± 0.11
23,ATCATGAT,0.312 ± 0.0072
24,TTACACAA,0.00996 ± 0.084

row,Sequence,PBM 8-mer E-score
1,ACATTTCT,0.152 ± 0.0081
2,GGTGTAAC,-0.0257 ± 0.043
3,CGCATGCG,0.277 ± 0.018
4,TATGTCAA,0.287 ± 0.054
5,CATTAGTA,0.0683 ± 0.015
6,GTCAGCTA,-0.148 ± 0.085
7,CGTAGGCA,-0.0828 ± 0.077
8,CGATCCAG,-0.318 ± 0.024
9,AGTTATTA,0.245 ± 0.038
10,ACCGCGTG,0.365 ± 0.056
11,AGGTGGCG,0.13 ± 0.021
12,AACATGTG,0.412 ± 0.017
13,TGCATGCA,0.201 ± 0.039
14,ACGTGGTG,0.392 ± 0.024
15,CGACTAAA,-0.00903 ± 0.06
16,AGGCGAAG,-0.078 ± 0.072
17,TCGGTAAA,0.0761 ± 0.071
18,CCGACACA,-0.052 ± 0.075
19,ATGTTTGG,0.147 ± 0.042
20,AACGTGCC,0.0848 ± 0.0026
21,CACATGAG,0.0368 ± 0.07
22,AAACAGTT,0.0134 ± 0.022
23,GCACACGA,0.121 ± 0.081
24,TAATAACA,0.131 ± 0.0072

row,Sequence,PBM 8-mer E-score
1,GTATAAGA,0.176 ± 0.037
2,CGTCCCGA,-0.209 ± 0.12
3,GCGGCAAC,-0.106 ± 0.026
4,CAACTATA,0.119 ± 0.098
5,GCGTCTCA,-0.13 ± 0.025
6,TGCCGCAA,0.106 ± 0.083
7,CCGTGGCG,-0.147 ± 0.07
8,CGTTCTGC,-0.108 ± 0.038
9,AGGTGACT,-0.0287 ± 0.06
10,GATGTCAA,0.0342 ± 0.06
11,CACCTTTC,0.0495 ± 0.029
12,ACCGCTAG,-0.0126 ± 0.12
13,AACGCGTA,0.0664 ± 0.023
14,AATTAAAT,0.253 ± 0.024
15,CTGGTCCA,-0.128 ± 0.094
16,AAAGTATA,0.282 ± 0.045
17,CCCGCTAC,0.047 ± 0.0079
18,AAAGACAA,0.2 ± 0.078
19,CCGAGCGG,-0.0233 ± 0.11
20,ATTATCCC,0.073 ± 0.014
21,CTGCTATC,-0.116 ± 0.021
22,ACGCGTGG,0.212 ± 0.03
23,TGTGTTAA,0.226 ± 0.034
24,AATGTTGA,-0.0484 ± 0.091
